Rows were chosen to be rich in hits. Some 1.2% of all compounds tested hit in one or more screens of this group.
BJeLR viability: MLPCN primary cell-based screen for lethality selective to Ras in HRASV12 cells; BJeLR (HRASV12) viability, CellTiter-Glo ATP luminescence, 48 h; inhibition, % (test concentration not listed); hit rate 0.17% among 300,000; AID 1554, 2009; in the data active = inhibition above about 50%
MazF activator: activators of E. coli MazEF toxin-antitoxin RNase, primary screen, biochemical, fluorescence, uHTS; Endoribonuclease toxin MazF (Escherichia coli (strain K12)), P0AE70; FAM/BHQ RNA-DNA oligo cleavage fluorescence, 5 h; activation, % at 20 µM; hit rate 0.32% among 350,000; in the data active = activation above about 50%
Target sequence (P0AE70 whole entry, looked up): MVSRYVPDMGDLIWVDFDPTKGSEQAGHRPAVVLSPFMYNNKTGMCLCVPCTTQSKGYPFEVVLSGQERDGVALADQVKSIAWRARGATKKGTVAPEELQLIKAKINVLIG
Sa RN4220 lethal: growth inhibition of S. aureus RN4220, primary screen, OD600. hit rate 0.33% among 330,000. 16 h. inhibition, % (concentration not given with the values); in the data active = inhibition above about 85%;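 note: plate controls were untreated cells for no effect and reference antibiotic for full effect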
PriA SSB inh: inhibitors of Klebsiella pneumoniae PriA binding to SSB C-terminal tail, primary screen, biochemical, AlphaScreen. hit rate 0.6% among 430,000. AID 1272365, 2023. PriA–SSB C-terminal tail interaction (Klebsiella pneumoniae). AlphaScreen SSBct-PriA binding, biotinylated peptide. inhibition, % at 33 µM; in the data active = inhibition mostly above about 37%, no sharp cut-off; inactive = mostly below about 20%;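 note: plate controls were negative control peptide for no effect and reference peptide for full effect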
ugtP null kill: growth inhibition of ugtP-null S. aureus, primary screen, RN4220 ugtP deletion, OD600. hit rate 0.54% among 330,000. AID 1259309, 2017. 16 h. growth inhibition, % (concentration not given with the values); in the data active = growth inhibition above about 68%;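 note: plate controls were untreated wells for no effect and antibiotic for full effect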
Starred values were filed as active, the others as inactive; i = inactive; nt = no result given; + = active, no number; ! = not confirmed by another sample.

SMILES | BJeLR viability | MazF activator | Sa RN4220 lethal | PriA SSB inh | ugtP null kill
CCCc1cc(=O)oc2cc(OCC(=O)Nc3ccc4c(c3)OCCO4)ccc12 | 7.9 | 1.1 | -8.8 | -13.3 | -0.3
O=C(c1ccccc1)c1ccc(OCC(O)CNc2ccc(F)cc2)cc1 (stereo unspecified) | nt | nt | nt | 57.0* | nt
Nc1c(C(=O)Nc2ccccc2)sc2nc3c(c(-c4ccco4)c12)CCCC3 | 4.7 | -9.7 | 6.1 | -24.6 | -13.0
COC(=O)C1CCN(C2=C(NS(=O)(=O)c3ccc(Cl)cc3)C(=O)c3ccccc3C2=O)CC1 | -11.7 | 9.1 | 19.4 | 72.6* | -10.7
COc1ccc(C)c2sc(N(CCCN(C)C)C(=O)c3ccc(S(=O)(=O)N4CCc5ccccc5C4)cc3)nc12 | 80.6* | -37.4 | -2.2 | 47.0*! | -9.1
O=C(Nc1nc(-c2ccccn2)cs1)c1cc(-c2ccco2)[nH]n1 | nt | nt | nt | 65.8* | nt
Cn1nc(C(=O)Nc2nc(-c3ccccn3)cs2)ccc1=O | nt | nt | nt | 41.5 | nt
O=C(CSc1nnc(Cc2cccs2)n1-c1ccccc1)Nc1ccc2c(c1)OCCO2 | 3.7 | -1.1 | 15.0 | 10.1 | -1.0
O=C(NN=Cc1ccc(O)cc1)c1cc(-c2ccccc2)nc2ccccc12 | nt | nt | -0.4 | 0.0 | -4.1
Cc1cccc(C2(c3cccc(C)c3)OC(=O)c3ccccc32)c1 | 1.5 | 0.7 | -10.6 | -5.5 | 82.2*
CC=CC(=O)Nc1cccc(C2=NOC3(C2)CC(C(N)=O)N(C(=O)C2CCC(=O)N2)C3)c1 (stereo unspecified) | nt | nt | 5.5 | nt | 2.9
C[C@@H]1CN([C@H](C)CO)C(=O)CCCn2nncc2CO[C@H]1CN(C)C(=O)CCC(F)(F)F | nt | 0.8 | nt | nt | nt
Cc1ccc(NC(=O)Nc2c[nH]c3ccccc23)cc1Cl | nt | nt | nt | -10.0 | nt
O=c1[nH]c2ccccc2nc1/C=C/c1ccc(F)cc1 | 7.1 | 849.1* | 10.8 | -9.1 | -7.1
CC(C)c1ccc(NC(=O)C(=O)NC[C@@H](c2ccco2)N(C)C)cc1 | nt | nt | nt | -6.0 | nt
Cc1cc2cc(CNC(=S)NC(C)(C)C)ccc2[nH]1 | nt | nt | nt | 51.2 | nt
Cc1cc(C(=O)Nc2nc(-c3ccccn3)cs2)ccc1[N+](=O)[O-] | 7.8 | 10.5 | 25.6 | 47.4* | -0.4
CC1CCc2cccc3c2N1c1cc(C#N)c(C#N)cc1O3 (stereo unspecified) | -3.2 | 83.6* | 3.9 | -24.6 | -27.3
COc1ccc(C)cc1NC(=O)CS(=O)c1ncc(-c2ccccc2)n1C (stereo unspecified) | nt | nt | nt | 79.0* | nt
CC(=NNC(=S)N1CCC1)c1ccccn1 | nt | 10.1 | nt | 72.0* | nt
COc1cccc(C2=CC(c3ccccc3)n3nnnc3N2)c1 (stereo unspecified) | 5.2 | 16.9 | 15.7 | -42.5 | 12.5
O=Nc1c2cc3ccccc3[nH]c-2c2ccccc12 | nt | 16.1 | 2.7 | 0.5 | -13.8
CCN(CC)c1ccc(NC2CC(=O)N(CCc3ccc(OC)cc3)C2=O)cc1 (stereo unspecified) | 1.6 | 60.5* | 11.0 | 44.5 | -1.3
O=C(Cc1ccccc1)Nc1ccc(NC(=S)NC(=O)c2ccccc2)cc1 | -7.9 | 5.4 | -0.5 | 9.6 | 84.0*
COc1ccccc1NC(CC(=O)c1ccccc1)C(=O)OCC(=O)c1ccc(Br)cc1 (stereo unspecified) | 4.4 | -1.2 | 1.5 | -18.3 | 18.9
SMILES | BJeLR viability | MazF activator | Sa RN4220 lethal | PriA SSB inh | ugtP null kill
Cc1cc(Cl)ccc1NCC(=O)N/N=C\c1cc([N+](=O)[O-])ccc1O | nt | nt | nt | -3.0 | nt
COC(=O)CSc1nc2cc(C)ccc2cc1C#N | 1.7 | 260.4* | 2.2 | -30.2 | -6.9
O=C(COc1ccc(Cl)cc1Cl)NNC(=S)NC(=O)c1ccco1 | -2.3 | 4.0 | 92.7* | -7.2 | 90.1*
CSc1cccc(Nc2ccc(S(=O)(=O)N3CCOCC3)cc2[N+](=O)[O-])c1 | nt | 2.8 | -0.3 | 38.4* | -0.9
CC1=Nc2ccccc2/C1=C\c1nc(-c2ccc(F)cc2)oc1O | 11.6 | + | 28.9 | -5.3 | 56.6
C=CCn1nc([N+](=O)[O-])nc1Sc1cccc2cccnc12 | -6.1 | 0.1 | 1.2 | 102.4* | 25.0
O=C(Nc1nc(-c2ccccn2)cs1)c1cc(Cl)ccc1[N+](=O)[O-] | 25.1 | -2.9 | 38.1 | 63.9* | 10.2
Cc1ccc(-c2nc(CS(=O)(=O)CC(=O)N3CCOCC3)c(C)o2)cc1 | 10.1 | 2.1 | 0.2 | -1.6 | 2.1
Cc1ccc(Nc2ccc(NC(=O)Cc3ccccc3)cc2)nn1 | nt | nt | nt | -2.0 | nt
Cc1nccn1CCNC(=O)NCCOc1ccccc1 | nt | nt | nt | -6.0 | nt
Cc1ccccc1S(=O)(=O)N1[C@@H](c2ccc(Br)cc2)C(C(=O)O)=CC[C@H]1c1ccc(Cl)cc1 | nt | -0.8 | 10.8 | 0.8 | 16.7
Cc1ccc(C(N)=NOC(=O)N2c3ccccc3Sc3ccccc32)cc1 | nt | nt | nt | 57.0* | nt
O=C(CSc1cccc2cccnc12)N1CCc2ccccc2C1 | nt | nt | nt | 91.3* | nt
O=C(Cn1nc(CNc2ccc(Cl)cc2)[n+]2c1CCCCC2)c1ccccc1 | 0.0 | 8.4 | -5.2 | -3.4 | -11.1
O=C(O)c1ccccc1NS(=O)(=O)c1ccc(NN=Cc2ccc(O)c(O)c2)c([N+](=O)[O-])c1 | nt | nt | 20.3 | 44.2* | 9.6
Cc1cc(=O)c2ccccc2n1CC(=O)NCc1ccccc1 | -3.9 | -0.3 | 2.6 | 8.5 | -1.2
O=C(O)c1ccccc1NS(=O)(=O)c1ccc(NN=Cc2cccc(O)c2O)c([N+](=O)[O-])c1 | nt | nt | 21.1 | 5.8 | 1.7
COC(=O)c1ccc(NC(=O)CN2CC(=O)Oc3ccccc32)cc1 | nt | nt | nt | 45.0* | nt
O=C(Nc1ccccc1-c1cn2ccsc2n1)c1ccc(Cn2ccnc2)cc1 | nt | nt | nt | 39.0* | nt
O=C(CSc1nccn1-c1cccc(Cl)c1)N1CCc2ccccc21 | nt | nt | nt | 44.0* | nt
COc1cccc(-n2ccnc2SCC(=O)N2CCCc3ccccc32)c1 | -19.0 | 3.5 | 6.0 | 30.0 | 0.6
CCCN1CCCc2cc(CCNS(=O)(=O)c3ccc(F)cc3C)ccc21 | nt | nt | nt | 51.0* | nt
CCCn1c(N)c(C(c2ccc(OC)cc2)N2CCN(c3ccccc3)CC2)c(=O)[nH]c1=O (stereo unspecified) | -4.2 | 4.6 | -0.2 | 1.6 | 1.4
Cc1ccc2nc(SCC(=O)Nc3ccccc3N3CCOCC3)c(C#N)cc2c1 | 7.7 | 11.5 | 0.9 | -5.7 | 4.0
Cc1cc(N=Nc2ccc(Cl)cc2)cc(CN2CCOCC2)c1O | -6.2 | -6.5 | -5.5 | 49.1* | 16.6
C/C(CC(=O)NCc1ccco1)=N\NC(=O)Cc1ccc(-c2ccccc2)cc1 | 2.4 | 79.0* | nt | nt | nt
Cc1cc(NN=Cc2cccc(Cl)c2)nc(-n2nc(C)cc2C)n1 | nt | nt | 14.2 | nt | -5.7

Screening data from PubChem BioAssay.
